Measured values published in the supplement of paper PMC10981050.
“And” between values parts separate entries of the source, which are not always exact repeats. Equal entries are not always repeated. Structures can show the parent of a compound that is named as a salt.

Tests used:
Experiment in all cases: cell viability relative to vehicle control; higher = less cytotoxic
Settings in all cases: 10 µM
[1] = system: K562
Method in brief: (§1)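 Screening covered the Selleck bioactive, kinase and epigenetic probe libraries, less identity-inconsistent compounds, on CRISPR-edited mutant clones and isogenic wild-type clones of four leukaemia lines. Cells, at 2000 per well in 50 µL medium, received a single 10 µM acoustically dispensed dose. After 48 h the supernatant was removed and CellTiter-Glo luminescence was read. Viability was analysed in Genedata Screener as percent of the on-plate vehicle control.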

[2] = system: MARIMO
Method in brief: as §1

[3] = system: MOLM14
Method in brief: as §1

[4] = system: OCI-AML2
Method in brief: as §1

SMILES	cell viability ([1]; SRSF2 genotype: SRSF2 P95H/wt)	cell viability ([1]; SRSF2 genotype: SRSF2 wt/wt) [%]	cell viability ([2]; SRSF2 genotype: SRSF2 P95H/wt) [%]	cell viability ([2]; SRSF2 genotype: SRSF2 wt/wt) [%]	cell viability ([3]; SRSF2 genotype: SRSF2 P95H/wt) [%]	cell viability ([3]; SRSF2 genotype: SRSF2 wt/wt) [%]	cell viability ([4]; SRSF2 genotype: P95H/wt) [%]	cell viability ([4]; SRSF2 genotype: wt/wt) [%]
O=C(NO)c1ccc(CC(=O)N(CCO)c2ccccc2)cc1	87.2% and 92.2%	86.2	78.9	90.4	71.9	73.6	77.2	81.6
CC(C)Cn1cnc2c(N)nc3ccccc3c21 [Imiquimod]	80.9% and 85.2%	77.2	78.5	92.4	78.1	84.8	85.9	85.4
Cc1cc(NC(=O)c2cccc(NC(=O)/C=C/CN(C)C)c2)ccc1Nc1nccc(-c2cccnc2)n1	59.8% and 60.8%	65.5	53.1	50.7	6.36	6.17	17.2	26.6
O=C(O)c1cc(I)ccc1NC(=O)[C@H](Cc1ccccc1)NCc1ccccc1	102% and 98.6%	101	99.9	103	99	101	110	119
CO/N=C(\C(=O)N[C@@H]1C(=O)N2C(C(=O)OC(C)OC(C)=O)=C(COC(N)=O)CS[C@H]12)c1ccco1 (stereo partly drawn) [Cefuroxime axetil]	103% and 102%	96.2	99.6	104	101	107	111	105
COc1ccc(-c2cnc3c(-c4cccc5ncccc45)cnn3c2)cc1	98.9% and 100%	92.7	104	112	93	108	90.4	91.5
CC(=O)O[C@]1(C(C)=O)CC[C@H]2[C@@H]3C=C(Cl)C4=CC(=O)[C@@H]5C[C@@H]5[C@]4(C)[C@H]3CC[C@@]21C [Cyproterone acetate]	87.2% and 85.8%	84.7	66.1	71.6	86.2	93.3	75	77.4
CCCOc1ccc2[nH]c(NC(=O)OC)nc2c1 [Oxibendazole]	15.3% and 34.8%	28	6.59	7.72	10.9	3.24	4.68	8.07
CC(C)N(CCCNC(=O)Nc1ccc(C(C)(C)C)cc1)C[C@H]1O[C@@H](n2ccc3c(N)ncnc32)[C@H](O)[C@@H]1O	94.6% and 92.6%	86.1	89.3	96.9	95.5	92	84.3	89.6
CC(C)[C@H](N)C(=O)OCC(CO)OCn1cnc2c(=O)nc(N)[nH]c21 (stereo partly drawn) [Valganciclovir Hydrochloride]	86.3% and 81.6%	83.1	90.7	84.8	87.2	88.3	77	89.2
O=CO [Formate]	101% and 91.4%	99	97.5	104	102	106	96.7	96
O=c1oc2cc(O)ccc2c2ccc(O)cc12 [S5312 Urolithin A.cdx]	98.3% and 101%	106	99.9	98.3	97.4	105	89	94.5
NC(=O)[C@H](CCCN=C(N)CCl)NC(=O)c1ccccc1 [Cl-amidine]	101% and 98%	95.7	101	97.2	98.4	99	111	102
Nc1ncnc2c1C(=O)N(c1ccc([C@H]3CC[C@H](CC(=O)O)CC3)cc1)CCO2	107% and 104%	110	105	107	105	105	108	123
C#C[C@]1(O)CC[C@H]2[C@@H]3CCc4cc(OC)ccc4[C@H]3CC[C@@]21C [Mestranol]	79% and 93.7%	96.3	78.5	76	90.7	99.9	74.9	82
Cc1ccc(C(C)C)cc1 [p-Cymene]	111% and 96.9%	113	95.9	99.5	100	106	117	119
OC[C@H]1NC[C@H](O)[C@@H](O)[C@@H]1O [1-Deoxynojirimycin]	103% and 98.1%	94.5	103	107	97.8	106	96.4	108
O=c1[nH]c(=O)c2[nH]cnc2[nH]1 [2,6-Dihydroxypurine]	107% and 100%	104	106	110	101	107	101	109
CO/N=C(\C(=O)N[C@@H]1C(=O)N2C(C(=O)[O-])=C(C[n+]3cccc4c3CCC4)CS[C@H]12)c1csc(N)n1 [Cefpirome sulfate]	100% and 107%	106	94.2	108	103	103	101	104
Cc1cc(Nc2cc(Cl)nc(Oc3ccc([N+](=O)[O-])cc3)n2)n[nH]1 [Autophinib]	30.5% and 32.9%	31.3	33.4	53.3	29.9	14.5	50	47.9
N/N=c1\[nH][nH]/c(=N\N)c2ccccc12 [Dihydralazine sulphate]	93.9% and 93.2%	95.5	95.3	94.3	106	103	93	95.4

SMILES	cell viability ([1]; SRSF2 genotype: SRSF2 P95H/wt)	cell viability ([1]; SRSF2 genotype: SRSF2 wt/wt) [%]	cell viability ([2]; SRSF2 genotype: SRSF2 P95H/wt) [%]	cell viability ([2]; SRSF2 genotype: SRSF2 wt/wt) [%]	cell viability ([3]; SRSF2 genotype: SRSF2 P95H/wt) [%]	cell viability ([3]; SRSF2 genotype: SRSF2 wt/wt) [%]	cell viability ([4]; SRSF2 genotype: P95H/wt) [%]	cell viability ([4]; SRSF2 genotype: wt/wt) [%]
Cc1cc(=O)oc2cc(O)ccc12 [4-Methylumbelliferone (4-MU)]	107% and 96.8%	99.6	98.5	96.7	102	102	100	99.9
CN1CCN(S(=O)(=O)c2ccc(-c3cnc(N)c(C(=O)Nc4cccnc4)n3)cc2)CC1	72.1% and 61.7%	73.6	76.7	114	40.6	42.1	30	63.3
COc1ccc2c(c1)c(CC(=O)O)c(C)n2C(=O)c1ccc(Cl)cc1 [Indomethacin (Indocid, Indocin)]	98.6% and 106%	105	110	107	106	107	117	114
COc1c(O)cc2c(c1O)[C@@H]1O[C@H](CO)[C@@H](O)[C@H](O)[C@H]1OC2=O [Bergenin (Cuscutin)]	100% and 84%	86.1	89.2	99	85.6	91.9	91	94.1
CCCCN(Cc1ccc(C(=O)NO)cc1)C(=O)Nc1ccccc1 [Nexturastat A]	23.9% and 35.1%	45.5	6.74	21	7.82	2.04	3.08	7.67
Oc1cc(O)c2c(c1)OC(c1ccc(O)c(O)c1)C(O)C2 (single isomer, unassigned; (+)) [(+)-Catechin hydrate]	103% and 94.1%	103	106	103	104	104	104	108
COC(=O)c1ccc2c(c1)nc(NC(=O)c1ccccc1)n2CCCc1ccccc1	77.8% and 75.4%	79.5	70.1	91.6	87.9	93.7	64.5	68.7
N=C(NCCCCCCNC(=N)NC(=N)Nc1ccc(Cl)cc1)NC(=N)Nc1ccc(Cl)cc1 [Chlorhexidine]	14.9% and 12%	23	39.3	34.6	5.12	4.9	2.08	6.07
Oc1ncnc2[nH]ncc12 [Allopurinol (Zyloprim)]	99% and 99.5%	104	97.1	98.3	99.3	96	101	104
CC(C)=CCCC(C)(O)C1CCC2(C)C1C(O)CC1C3(C)CCC(O)C(C)(C)C3C(OC3OC(CO)C(O)C(O)C3OC3OC(C)C(O)C(O)C3O)CC12C [(20S)Ginsenoside Rg2]	102% and 108%	98.7	108	108	104	104	101	115
CN/C(=N\CCSCc1nc[nH]c1C)NC#N [Cimetidine (Tagamet)]	102% and 100%	98.8	102	106	101	102	105	104
CCOc1ccccc1OCCN[C@H](C)Cc1ccc(OC)c(S(N)(=O)=O)c1 [Tamsulosin]	100% and 96%	90.7	85.2	103	97.5	98	87.4	105
CCCCCCCCC/C(=C\C1=C(C)C(=O)C(OC)=C(OC)C1=O)C(=O)O	106% and 100%	99.4	112	105	94.2	102	108	107
NC(=O)c1ncn([C@@H]2O[C@H](CO)[C@@H](O)[C@H]2O)n1 [Ribavirin (Copegus)]	100% and 95.1%	90.2	87.2	97.3	56.2	24	99.6	92.5
Cc1ccccc1C(OCCN(C)C)c1ccccc1 (stereo not drawn) [Orphenadrine Hydrochloride]	99.9% and 97.1%	101	86.2	92.2	100	103	101	98.8
C#CCN[C@@H]1CCc2ccccc21 [Rasagiline mesylate]	98% and 105%	101	105	106	99.4	104	108	107
CN1CCN(c2ccc(Nc3cc(-c4cccc(-n5ccc6cc(C7CC7)cc(F)c6c5=O)c4CO)cn(C)c3=O)nc2)CC1	15.9% and 12.5%	29.8	18.2	0.49	0.81	1.57	2.87	4.49
CC(C)C[C@H](NC(=O)[C@H](CCc1ccccc1)NC(=O)CN1CCOCC1)C(=O)N[C@@H](Cc1ccccc1)C(=O)N[C@@H](CC(C)C)C(=O)[C@@]1(C)CO1 [Carfilzomib (PR-171)]	2.27% and 2.75%	1.72	0.54	1.08	0.49	0.49	0.45	0.57
Cc1cc(O)cc(O)c1 [Orcinol]	110% and 104%	104	100	98.8	113	107	98.7	107
CC(=O)S[C@@H]1CC2=CC(=O)CC[C@]2(C)[C@H]2CC[C@@]3(C)[C@@H](CC[C@@]34CCC(=O)O4)[C@H]12 [spironolactone]	87.8% and 90.2%	89.7	78.3	84.5	90.1	91.5	90.6	97.9
